# PubChem BioAssay AID1508601 (ICCB-Longwood Screening Facility, Harvard Medical School, 2020)
# Out of some 5,700 compounds screened, about 85 (1%) were called active. Cut-off read from the data, not from the text of the source: active = p53-positive nuclei above about 36% (passing the limit was not always enough); inactive = the rest. This excerpt belongs to a sample that is enriched for actives.
# Legend:
# [1] = nuclear p53 accumulation, HPV+ cells – imaging, p53-positive nuclei imaging, 24 h, 48 h (AID 1508601); conditions: 24/48 h
# [2] = target: Cellular tumor antigen p53 (Homo sapiens) (UniProt P04637); assay: as above; conditions: 24/48 h, stronger effect = higher value
# [3] = measured here: cell number at 24 h, concentration not given here
# [4] = measured here: cell number at 48 h, concentration not given here
# [5] = measured here: p53 positive nuclei at 24 h, concentration not given here
# [6] = measured here: cell number at 24 h, Library stock concentration: 10 mM
# [7] = measured here: cell number at 48 h, Library stock concentration: 10 mM
# [8] = Library stock concentration: 10 mM
# [9] = measured here: p53 positive nuclei at 24 h, Library stock concentration: 10 mM
# [10] = measured here: cell number at 24 h, Library stock concentration: 80 uM
# [11] = measured here: cell number at 24 h, Library stock concentration: 400 uM
# [12] = measured here: cell number at 24 h, Library stock concentration: 2 mM
# [13] = measured here: cell number at 48 h, Library stock concentration: 80 uM
# [14] = measured here: cell number at 48 h, Library stock concentration: 400 uM
# [15] = measured here: cell number at 48 h, Library stock concentration: 2 mM
# [16] = Library stock concentration: 80 uM
# [17] = Library stock concentration: 400 uM
# [18] = Library stock concentration: 2 mM
# [19] = measured here: p53 positive nuclei at 24 h, Library stock concentration: 80 uM
# [20] = measured here: p53 positive nuclei at 24 h, Library stock concentration: 400 uM
# [21] = measured here: p53 positive nuclei at 24 h, Library stock concentration: 2 mM
# Chain of Cellular tumor antigen p53 (Homo sapiens) (P04637 whole entry, looked up): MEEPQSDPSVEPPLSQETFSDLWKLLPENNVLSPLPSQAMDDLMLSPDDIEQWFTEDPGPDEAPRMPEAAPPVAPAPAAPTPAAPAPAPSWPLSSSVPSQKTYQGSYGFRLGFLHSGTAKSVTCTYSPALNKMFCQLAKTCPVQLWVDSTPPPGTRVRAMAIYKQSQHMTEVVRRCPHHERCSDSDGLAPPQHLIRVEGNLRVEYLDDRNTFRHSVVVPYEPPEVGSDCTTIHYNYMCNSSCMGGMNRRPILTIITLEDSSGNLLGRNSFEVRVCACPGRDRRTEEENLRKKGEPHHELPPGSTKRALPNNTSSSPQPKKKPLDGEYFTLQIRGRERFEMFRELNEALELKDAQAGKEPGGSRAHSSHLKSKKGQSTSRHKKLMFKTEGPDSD
smiles,measurement,setting,value
CC[C@@]1(O)C[C@H](O[C@H]2C[C@H](N(C)C)[C@H](O)[C@H](C)O2)c2c(cc3c(c2O)C(=O)c2c(O)cccc2C3=O)[C@H]1C(=O)OC,"nuclei count, normalised",[1]; [3],50.2%
same,"nuclei count, normalised",[1]; [4],38.4%
same,"p53-positive nuclei, normalised",[2]; concentration not given here,27.4% (inactive)
same,"p53-positive nuclei, normalised",[2]; [5],16.3%
CC[C@@]1(O)C[C@H](O[C@H]2C[C@H](N(C)C)[C@H](O)[C@H](C)O2)c2c(cc3c(c2O)C(=O)c2c(O)ccc(O)c2C3=O)[C@H]1C(=O)OC,"nuclei count, normalised",[1]; [3],29.9%
same,"nuclei count, normalised",[1]; [4],15.5%
same,"p53-positive nuclei, normalised",[2]; concentration not given here,92.8% (active)
same,"p53-positive nuclei, normalised",[2]; [5],88.5%
CC[C@@]1(O)C[C@H](O)c2c(cc3c(c2O)C(=O)c2c(O)ccc(O)c2C3=O)[C@H]1C(=O)OC,"nuclei count, normalised",[1]; [3],83.7%
same,"nuclei count, normalised",[1]; [4],84%
same,"p53-positive nuclei, normalised",[2]; concentration not given here,23.5% (inactive)
same,"p53-positive nuclei, normalised",[2]; [5],4.09%
CCCCC/C=C\C/C=C\C/C=C\C/C=C\CCCC(=O)Nc1cccc([N+](=O)[O-])c1,"nuclei count, normalised",[1]; [3],108%
same,"nuclei count, normalised",[1]; [4],112%
same,"p53-positive nuclei, normalised",[2]; concentration not given here,-0.154% (inactive)
same,"p53-positive nuclei, normalised",[2]; [5],-0.0854%
CN1CCC(N(C)CCC2CCOCC2)CC1,"nuclei count, normalised",[1]; [3],102%
same,"nuclei count, normalised",[1]; [4],105%
same,"p53-positive nuclei, normalised",[2]; concentration not given here,-0.0157% (inactive)
same,"p53-positive nuclei, normalised",[2]; [5],-0.151%
CN1C(=O)[C@@]23C[C@]4([C@]56C[C@@]78SS[C@@](CO)(C(=O)N7[C@@H]5Nc5ccccc56)N(C)C8=O)c5ccccc5N[C@H]4N2C(=O)[C@]1(CO)SS3,"nuclei count, normalised","[1]; measured here: cell number at 24 h, Library stock concentration: 500 nM",119%
same,"nuclei count, normalised","[1]; measured here: cell number at 24 h, Library stock concentration: 1.5 uM",109%
same,"nuclei count, normalised","[1]; measured here: cell number at 24 h, Library stock concentration: 4.6 uM",104%
same,"nuclei count, normalised","[1]; measured here: cell number at 24 h, Library stock concentration: 13.7 uM",98.9%
same,"nuclei count, normalised","[1]; measured here: cell number at 24 h, Library stock concentration: 41 uM",67.2%
same,"nuclei count, normalised","[1]; measured here: cell number at 24 h, Library stock concentration: 123 uM",42.7%
same,"nuclei count, normalised","[1]; measured here: cell number at 24 h, Library stock concentration: 370 uM",46.4%
same,"nuclei count, normalised","[1]; measured here: cell number at 24 h, Library stock concentration: 1.111 mM",36.8%
same,"nuclei count, normalised","[1]; measured here: cell number at 24 h, Library stock concentration: 3.333 mM",34.9%
same,"nuclei count, normalised",[1]; [6],41.7%
same,"nuclei count, normalised","[1]; measured here: cell number at 48 h, Library stock concentration: 500 nM",117%
same,"nuclei count, normalised","[1]; measured here: cell number at 48 h, Library stock concentration: 1.5 uM",107%
same,"nuclei count, normalised","[1]; measured here: cell number at 48 h, Library stock concentration: 4.6 uM",101%
same,"nuclei count, normalised","[1]; measured here: cell number at 48 h, Library stock concentration: 13.7 uM",85.5%
same,"nuclei count, normalised","[1]; measured here: cell number at 48 h, Library stock concentration: 41 uM",44.9%
same,"nuclei count, normalised","[1]; measured here: cell number at 48 h, Library stock concentration: 123 uM",30.9%
same,"nuclei count, normalised","[1]; measured here: cell number at 48 h, Library stock concentration: 370 uM",32.7%
same,"nuclei count, normalised","[1]; measured here: cell number at 48 h, Library stock concentration: 1.111 mM",24.5%
same,"nuclei count, normalised","[1]; measured here: cell number at 48 h, Library stock concentration: 3.333 mM",23.4%
same,"nuclei count, normalised",[1]; [7],27.3%
same,"p53-positive nuclei, normalised",[2]; Library stock concentration: 500 nM,0.0843% (inactive)
same,"p53-positive nuclei, normalised",[2]; Library stock concentration: 1.5 uM,0.192% (inactive)
same,"p53-positive nuclei, normalised",[2]; Library stock concentration: 4.6 uM,0.185% (inactive)
same,"p53-positive nuclei, normalised",[2]; Library stock concentration: 13.7 uM,1.67% (inactive)
same,"p53-positive nuclei, normalised",[2]; Library stock concentration: 41 uM,83.6% (active)
same,"p53-positive nuclei, normalised",[2]; Library stock concentration: 123 uM,95.7% (active)
same,"p53-positive nuclei, normalised",[2]; Library stock concentration: 370 uM,94.5% (active)
same,"p53-positive nuclei, normalised",[2]; Library stock concentration: 1.111 mM,72.8% (active)
same,"p53-positive nuclei, normalised",[2]; Library stock concentration: 3.333 mM,12.8% (inactive)
same,"p53-positive nuclei, normalised",[2]; [8],7.98% (inactive)
same,"p53-positive nuclei, normalised","[2]; measured here: p53 positive nuclei at 24 h, Library stock concentration: 500 nM",-0.114%
same,"p53-positive nuclei, normalised","[2]; measured here: p53 positive nuclei at 24 h, Library stock concentration: 1.5 uM",-0.173%
same,"p53-positive nuclei, normalised","[2]; measured here: p53 positive nuclei at 24 h, Library stock concentration: 4.6 uM",0.0127%
same,"p53-positive nuclei, normalised","[2]; measured here: p53 positive nuclei at 24 h, Library stock concentration: 13.7 uM",13.4%
same,"p53-positive nuclei, normalised","[2]; measured here: p53 positive nuclei at 24 h, Library stock concentration: 41 uM",101%
same,"p53-positive nuclei, normalised","[2]; measured here: p53 positive nuclei at 24 h, Library stock concentration: 123 uM",116%
same,"p53-positive nuclei, normalised","[2]; measured here: p53 positive nuclei at 24 h, Library stock concentration: 370 uM",117%
same,"p53-positive nuclei, normalised","[2]; measured here: p53 positive nuclei at 24 h, Library stock concentration: 1.111 mM",105%
same,"p53-positive nuclei, normalised","[2]; measured here: p53 positive nuclei at 24 h, Library stock concentration: 3.333 mM",30.1%
same,"p53-positive nuclei, normalised",[2]; [9],12.6%
NCCc1ccccc1Br,"nuclei count, normalised",[1]; [10],86.4%
same,"nuclei count, normalised",[1]; [11],90.6%
same,"nuclei count, normalised",[1]; [12],89.9%
same,"nuclei count, normalised",[1]; [6],98.5%
same,"nuclei count, normalised",[1]; [13],92.2%
same,"nuclei count, normalised",[1]; [14],90.8%
same,"nuclei count, normalised",[1]; [15],95%
same,"nuclei count, normalised",[1]; [7],98.1%
same,"p53-positive nuclei, normalised",[2]; [16],0.0704% (inactive)
same,"p53-positive nuclei, normalised",[2]; [17],0.0834% (inactive)
same,"p53-positive nuclei, normalised",[2]; [18],0.0298% (inactive)
same,"p53-positive nuclei, normalised",[2]; [8],0.0211% (inactive)
same,"p53-positive nuclei, normalised",[2]; [19],0.101%
same,"p53-positive nuclei, normalised",[2]; [20],0.248%
same,"p53-positive nuclei, normalised",[2]; [21],-0.0657%
same,"p53-positive nuclei, normalised",[2]; [9],-0.0492%
CN1CCC(C(=O)c2cccc(NC(=O)c3c(F)cc(F)cc3F)n2)CC1,"nuclei count, normalised",[1]; [10],126%
same,"nuclei count, normalised",[1]; [11],115%
same,"nuclei count, normalised",[1]; [12],121%
same,"nuclei count, normalised",[1]; [6],116%
same,"nuclei count, normalised",[1]; [13],118%
same,"nuclei count, normalised",[1]; [14],108%
same,"nuclei count, normalised",[1]; [15],108%
same,"nuclei count, normalised",[1]; [7],105%
same,"p53-positive nuclei, normalised",[2]; [16],-0.0182% (inactive)
same,"p53-positive nuclei, normalised",[2]; [17],-0.00116% (inactive)
same,"p53-positive nuclei, normalised",[2]; [18],-0.0434% (inactive)
same,"p53-positive nuclei, normalised",[2]; [8],-0.0859% (inactive)
same,"p53-positive nuclei, normalised",[2]; [19],-0.0846%
same,"p53-positive nuclei, normalised",[2]; [20],0.109%
same,"p53-positive nuclei, normalised",[2]; [21],0.0583%
same,"p53-positive nuclei, normalised",[2]; [9],-0.136%
